The whole screen tested about 3,600 compounds, of which about 900 (25%) were called active. The rule behind the calls is not given here. Only a sample is shown. Potency and affinity values are given separately.
The molecules below were run against Protein Tat (Human immunodeficiency virus type 1 group M subtype B (isolate HXB2)) (UniProt P04608) (assay: HIV-1 Tat–TAR interaction blockers – biochemical, fluorescence polarization, FAM-labeled TAR RNA, counter-screen for Vif-APOBEC3G degradation inhibitor project, dose response (AID 1117361)). Settings: Tat-TAR RNA binding; series mostly up to 100 µM; inhibition: at the top concentration.

SMILES | outcome | inhibition
CCCn1[nH]cc(SC)c(=O)c1=O | inactive | –
O=c1c(N=Nc2ccc(O)cc2)c(-c2ccccc2)[nH]n1-c1ccc([N+](=O)[O-])cc1 | – | 3.3% (inactive)
CC(SC1=NCCS1)C(=O)Nc1nnc(-c2ccc(Cl)cc2)s1 (configuration not stated) | inactive | –
CCn1cc(S(=O)(=O)CC(=O)Nc2ccc(OC)cc2)c2ccccc21 | – | 0.68% (inactive)
COc1cc(C(=O)Nc2ccc(S(=O)(=O)NC(C)C)cc2)cc(OC)c1OC | – | 6.82% (inactive)
C#Cc1ccc([C@H]2C=C(C(=O)N3CCOCC3)O[C@@H](OCc3ccc(CO)cc3)C2)cc1 | inactive | –
COc1ccccc1C(=O)Nc1cccc(-c2cn3ccsc3n2)c1 | – | 4.05% (inactive)
O=C(OCn1ncc(Br)c(Br)c1=O)c1ccc(F)cc1 | – | 1.35% (inactive)
C=CCc1ccc(OCCCCN2CC(C)OC(C)C2)c(OC)c1 (configuration not stated) | – | 7.5% (inactive)
O=C(NCCCN1CCOCC1)C1(c2ccccc2)CCCC1 | inactive | –
O=[N+]([O-])c1cc(CN2CCN(c3cccc(C(F)(F)F)c3)CC2)c2cccnc2c1O | – | 1.65% (inactive)
Oc1c(CN2CCOCC2)cc(CN2CCOCC2)c(O)c1O | – | 1% (inactive)
Cc1ccc(C(=O)Oc2ccc(Cl)c3cccnc23)cc1[N+](=O)[O-] | – | 0.68% (inactive)
COc1ccc(C(=O)Oc2c(CN3CCOCC3)cc(Cl)c3cccnc23)cc1 | inactive | –
Cc1[nH]c2ccccc2c1C1=CC(=O)C=CC1=O | inactive | –
CC[n+]1c(/C=C2/C=C(C)CC(C)(C)C2)sc2ccc(OC)cc21 | – | 3.01% (inactive)
Cc1nn(CC(=O)NC2CC2)c(C)c1S(=O)(=O)N(C)C | inactive | –
C/C(N)=C(/C#N)C(=O)CSc1nnc(Nc2c(C)cccc2C)s1 | – | 15% (inactive)
CC(Oc1ccc(Cl)cc1)c1ccnn1S(C)(=O)=O (configuration not stated) | – | 2.73% (inactive)
CC(=O)Nc1cc(NC(C)=O)cc(C(=O)N2CCCC3CCCCC32)c1 (configuration not stated) | – | 26.4% (inactive)
CCC(=O)Nc1ccc(S(=O)(=O)NC[C@H]2O[C@@H](n3cc(C)c(=O)[nH]c3=O)C[C@@H]2O)cc1 | inactive | –
CCOC(=O)CSc1nnc(-c2ccccc2NC(=O)c2ccccc2)o1 | – | 1.36% (inactive)
O=C(NCc1cn2ccccc2n1)c1ccc2c(c1)OCO2 | – | 0.68% (inactive)

SMILES | outcome | inhibition
Cn1ncc2c(Nc3ccc4ccccc4c3)ncnc21 | – | 1.36% (inactive)
CCC(C)N1C(=O)S/C(=C/c2ccc(Sc3nc4ccccc4[nH]3)o2)C1=O (configuration not stated) | inactive | –
COc1cccc(-c2cc(C(=O)Nc3cnn(Cc4ccccc4C)c3)no2)c1 | – | 7.43% (inactive)
CC(C)c1ccc(NC(=O)C(c2ccccc2)N2CCC3(CC2)OCCO3)cc1 (configuration not stated) | – | 0.68% (inactive)
Cc1ccc(S(=O)(=O)N2CCN(C(C(=O)Nc3ccc(F)cc3)c3ccccc3)CC2)cc1 (configuration not stated) | – | 2.05% (inactive)
Cc1[nH]c2ccccc2c1C(=O)Cn1c(=O)oc2ccccc21 | – | 4.73% (inactive)
O=C(CCC(=O)OCC(=O)c1ccc(F)cc1)NC1CCCCC1 | – | 0.68% (inactive)
CCOC(=O)C1=C(CSc2nc(C)ccc2C#N)OC(N)=C(C#N)C1c1cccc(OC)c1OC (configuration not stated) | – | 3.41% (inactive)
O=C(CN(c1ccc(F)cc1)S(=O)(=O)c1ccc2c(c1)OCCO2)NCc1ccccn1 | – | 15.5% (inactive)
COc1ccc(N(CC(=O)NCc2ccccc2C)S(=O)(=O)c2ccc(C)cc2)cc1OC | – | 3.01% (inactive)
NNC(=O)c1ccc(N2CCc3ccccc32)c([N+](=O)[O-])c1 | inactive | –
O=C(NCc1ccncc1)c1cnccn1 | inactive | –
COC(=O)c1ccc(NC(=S)NCCC2=CCCCC2)cc1 | – | 2.03% (inactive)
CC(=O)Nc1ccc(NC(=O)C(C)OC(=O)CCc2c[nH]c3ccccc23)cc1 (configuration not stated) | inactive | –
C/C(=N\NC(=O)c1cnccn1)c1ccc([N+](=O)[O-])cc1 | – | 3.3% (inactive)
C=CCN(CC=C)C(=S)NC(=O)c1ccc([N+](=O)[O-])cc1 | – | 6.14% (inactive)
CC1=CC(C)(C)N=C(Nc2nc(C)c3cc(C)cc(C)c3n2)N1 | inactive | –
O=C(C/C=N/OCc1c(Cl)cccc1Cl)c1ccc(Cl)cc1 | – | 2.73% (inactive)
CC(C)(C)OC(=O)N1CCCC1C(=O)N1CCc2ccccc21 (configuration not stated) | inactive | –
CC(=O)c1cc2c(cc1NC(=O)CSc1nc3ccccc3o1)OCO2 | – | 19.1% (inactive)
O=[N+]([O-])c1ccc2nc(-c3ccccc3)oc2c1 | inactive | –
CC(=O)NNC(=O)C(O)(c1ccccc1)c1ccccc1 | – | 6.08% (inactive)
CCc1ccc(S(=O)(=O)/N=C2\C=CC(=O)c3ccccc32)cc1 | – | 22.3% (inactive)

SMILES | outcome | inhibition
CC(C)c1ccc(S(=O)(=O)/N=C2/C=CC(=O)c3ccccc32)cc1 | – | 13.2% (inactive)
CN(C)c1ccc(NC(=O)Nc2cccc(Cl)c2)cc1 | – | 6.08% (inactive)
COc1ccc(C(=O)N2CCCN(C)CC2)cc1S(=O)(=O)N1CCCc2ccccc21 | – | 2.03% (inactive)
COC(=O)C1=C(C)NC(=O)NC1c1ccc2c(c1)OCO2 (configuration not stated) | – | 5.01% (inactive)
Cc1ccc(CCNC(=O)C2CCN(S(=O)(=O)c3ccc4c(c3)CCC(=O)N4)CC2)cc1 | – | 6.76% (inactive)
CC1CCCC(NC(=O)C2CCC(CNc3c(N4CCCC4)c(=O)c3=O)CC2)C1C (configuration not stated) | – | 3.3% (inactive)
COc1ccc(C(=O)OCC(=O)c2c(N)n(C)c(=O)n(C)c2=O)cc1OC | – | 4.12% (inactive)
CCOC(=O)c1c(C)[nH]c(C(=O)COC(=O)CN2C(=O)C3CCCCC3C2=O)c1C (configuration not stated) | inactive | –
COc1ccc(CC(=O)Oc2ccc(F)c(F)c2)cc1S(=O)(=O)N1CCOCC1 | inactive | –
CC1(C)CCN(Cc2ccccc2)C1CC#N (configuration not stated) | – | 12.8% (inactive)
COC(=O)c1cnn2c(C)c(Cc3cccc(F)c3)c(C)nc12 | inactive | –
COC(=O)C1CCN(C(=O)NC(C)(C)C)CC1 | inactive | –
COc1cc2oc3ccccc3c2cc1N(CC(=O)N(C)C)S(=O)(=O)c1ccccc1 | – | 4.05% (inactive)
CCOc1cc(C2NC(=O)NC(C)=C2C(=O)NCc2ccccc2)c(Cl)cc1O (configuration not stated) | – | 2.7% (inactive)
O=C(O)c1ccc(S(=O)(=O)c2ccc3c(c2)C(=O)N(Cc2ccco2)C3=O)cc1 | – | 29.3% (inactive)
c1ccc(Cn2nnnc2-c2ccco2)cc1 | – | 13.5% (inactive)
O=C1c2ccccc2C(=O)N1CCC(c1ccc(F)cc1)c1ccco1 (configuration not stated) | inactive | –
Cn1c(N)c(C(=O)CCl)c(=O)n(Cc2ccccc2)c1=O | inactive | –
CC1CCCCN1C(=O)c1ccc(S(=O)(=O)N2CCCCC2C)cc1 (configuration not stated) | – | 0.68% (inactive)
COCCn1c(COc2cccc(OC)c2)nnc1SCC(=O)N1CCOCC1 | – | 2.03% (inactive)
NC(=O)C[C@@H]1N[C@]2(C(=O)Nc3ccccc32)[C@@H]2C(=O)N(c3cc(C(F)(F)F)ccc3Cl)C(=O)[C@H]12 | – | 18.9% (inactive)

Source: PubChem BioAssay AID1117361 (Southern Research Institute, 2015)
